Target: PEG-3 (UniProt Q6IN02)
Test: Peg3 promoter luciferase inhibitors, potency, dose response, cell-based, HeLa, CREF/GAPDH counter-screen panel (AID 624167)
Conditions: CREF/GAPDH counter-screens; HeLa PEG-Prom luciferase reporter, overnight, run 2, dose range 1, at 100 µM (top of the series) unless noted

Sequence of PEG-3 (Q6IN02 whole entry, looked up): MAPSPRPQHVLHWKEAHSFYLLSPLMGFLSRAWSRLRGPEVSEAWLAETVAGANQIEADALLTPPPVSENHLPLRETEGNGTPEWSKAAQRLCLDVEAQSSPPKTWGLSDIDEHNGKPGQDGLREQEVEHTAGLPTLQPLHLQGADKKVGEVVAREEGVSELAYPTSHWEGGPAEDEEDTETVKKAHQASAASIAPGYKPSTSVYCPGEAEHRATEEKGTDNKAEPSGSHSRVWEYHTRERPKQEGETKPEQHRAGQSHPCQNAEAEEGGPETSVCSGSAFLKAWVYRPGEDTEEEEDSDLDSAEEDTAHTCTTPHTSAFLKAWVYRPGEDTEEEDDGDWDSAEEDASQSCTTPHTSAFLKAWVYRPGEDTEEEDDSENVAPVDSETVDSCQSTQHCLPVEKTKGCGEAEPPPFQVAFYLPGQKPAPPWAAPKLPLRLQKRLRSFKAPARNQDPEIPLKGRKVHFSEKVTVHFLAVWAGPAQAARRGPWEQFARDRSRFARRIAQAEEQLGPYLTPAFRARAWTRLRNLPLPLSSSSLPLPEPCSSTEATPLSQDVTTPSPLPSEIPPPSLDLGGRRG

Compound	inhibition
CC1(C(=O)NCc2cccc3ccccc23)CCN1C(=O)Cc1ccc(-c2ccccc2)cc1 (stereo not given)	43.6%
O=[N+]([O-])c1ccc(-c2nc(Nc3cccc(O)c3)c3ccccc3n2)cc1	101%
CN(C)CCNc1ncnc2c1sc1nc(N3CCCC3)c3c(c12)CC(C)(C)OC3	102%
CC(C)NC(=O)NC(=O)COC(=O)c1c2c(nc3ccccc13)CCC2	93.6%
CCC(=O)NC(c1cccs1)c1cc([N+](=O)[O-])c2cccnc2c1O (stereo not given)	101%
N=c1n(CCN2CCCC2)c2ccccc2n1CC(O)c1ccc(Cl)c(Cl)c1 (stereo not given)	101%
COc1ccccc1CN(C)C(=O)c1cc(-c2cc(OC)c(OC)c(OC)c2)nc2ccccc12	84.7%
CCN(CCN(C)C)C(=O)C1CCN(S(=O)(=O)c2c(C)noc2/C=C/c2ccccc2F)CC1	97.5%
CCCCC(=O)NC(c1ccccc1Cl)c1ccc2cccnc2c1O (stereo not given)	87.3%
Cc1c(C#N)c(N)nc2c3c(sc12)NC(=O)CC3c1ccc(Cl)cc1 (stereo not given)	100%
c1cncc(-c2nc(NCC3COc4ccccc4O3)c3ccccc3n2)c1 (stereo not given)	99.8%
CC(C)(C)c1ccc(CN2N=Nc3ccccc3S2(=O)=O)cc1	100%
O=S(=O)(c1cccs1)N1CCN(c2ccnc3cc(Cl)ccc23)CC1	90.7%
CCc1cccc(CC)c1NC(=S)NCCc1c(C)[nH]c2ccc(C)cc12	83.9%
CC1CCCCN1CCNC(=O)c1ccc2c(=O)n(Cc3ccc(Cl)cc3)c(=S)[nH]c2c1 (stereo not given)	99.1%
CCCN1CCc2c(sc(NC(=O)c3ccc(S(=O)(=O)N4CCN(C(=O)OCC)CC4)cc3)c2C(N)=O)C1	85.4%
CCCN(CC(=O)Nc1cc(Cl)cc(Cl)c1)CC(=O)Nc1ccc(F)c(F)c1F	99%
COc1ccc(Nc2oc(COc3ccccc3OC)nc2C#N)cc1	88.5%
O=C(Cn1ncc(Cl)c(Cl)c1=O)N1CCN(Cc2ccccc2)CC1	98.8%
CC(=O)c1c(NCCc2ccccc2)nc(=S)n(-c2ccccc2)c1C	99%

Compound	inhibition
Cc1nc(-c2ccc(F)cc2)c(CC(=O)N(C)CC(=O)Nc2ccc(Cl)c(C(F)(F)F)c2)s1	102%
CCOC(=O)c1c(NC(=O)CSc2nnnn2-c2ccccc2OCC)sc2c1CC(C)(C)NC2(C)C	102%
Cc1cc(/C=c2/sc3nc4ccccc4n3c2=O)c(C)n1-c1ccccn1	84.5%
Cc1c(C(=O)N2CCN(c3ccc(F)cc3)CC2)sc2ncnc(N3CCN(c4ccccn4)CC3)c12	77.6%
C/C(=N\N=C(N)N)c1ccc(Cl)cc1Cl	101%
O=c1cc2oc3cc(O)c(O)cc3c(-c3ccccc3[N+](=O)[O-])c-2cc1O	99.6%
NCCc1c(-c2ccccc2)n(-c2ccccc2)c2ccccc12	102%
C[C@@H]1[C@H]2[C@@H]3CC[C@@H](C3)[C@H]2CN[C@H]1c1cn(Cc2ccccc2)c2ccccc12	102%
COc1ccc(-n2cc(CNC3CCN(C)CC3)c(-c3cccc(F)c3)n2)cc1	101%
COCOCCn1cc(CN2CCS(=O)(=O)N(Cc3ccc(-c4ccc(Cl)c(Cl)c4)cc3)C(C(C)C)C2=O)nn1 (stereo not given)	97.8%
Cc1nn(-c2ccccc2)c2c1C(c1ccc([N+](=O)[O-])cc1)N1C(=N2)C(=O)Nc2ccccc21 (stereo not given)	2.44%
COc1ccccc1NC(=O)c1cc(-c2cc(OC)c(OC)c(OC)c2)nc2ccccc12	50.1% [run 2, dose range 1, at 50 µM]
COc1ccc(CN(C)C(=O)C(Cc2ccccc2)NC(=O)c2ccccc2)cc1F (stereo not given)	98.2%
CC(C)CC(N)c1csc(NC(=O)Nc2ccccc2C(C)(C)C)n1 (stereo not given)	101%
CC(C)CC(N)c1csc(Nc2ccc(C(=O)c3ccccc3)cc2)n1 (stereo not given)	101%
COc1ccc(-c2cc(C(=O)N3CCN(c4ccccc4F)CC3)c3ccccc3n2)c(OC)c1	47.4%
CN(C)CCNc1ncnc2c1sc1nc(N3CCOCC3)c3c(c12)CC(C)(C)SC3	101%
O=C1N[C@@H](c2ccccc2)COC(=O)[C@@H](Cc2ccc(F)cc2)CC/C=C/C[C@H]1CC(=O)N(CCO)Cc1ccccc1	97.4%
CN(CC(=O)Nc1ccc(Cl)c(C(F)(F)F)c1)C(=O)c1cc(-c2ccncc2)nc2ccccc12	98.9%
CCN1CCN(c2ncc(C(=O)Nc3cc(Cl)ccc3OC)c3ccccc23)CC1	98.7%
